From PubChem BioAssay (NCI)
About 83,000 compounds went through this panel and 20% of them were active in at least one assay; those are over-represented in the sample as a whole.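 Cells were grown in 96-well plates and exposed to the test compound at a single concentration for 48 hours; results are reported as percent growth, with values below 10 considered active.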 Values without a mark were called inactive. Calls of active or inactive are those of the source.

What follows are molecules tested on MDA-MB-468 breast (assay: NCI-60 one-dose screen, 48 h (100 = growth as untreated, 0 = no growth, -100 = all killed)). Details: 10 µM unless noted.

Compound | growth
Brc1ccc(C2CC(c3cccc(Nc4ccncc4)c3)=NN2c2ccccc2)cc1 (stereo not given) | 78.2%
CNCCCNc1ccnc2cc(Cl)ccc12 | -85% (active)
COc1ccc(-c2nc3ccc(-c4nnc(SCC(=O)Nc5ccc(C(=O)/C=C/c6ccc(Cl)cc6)cc5)o4)cc3[nH]2)cc1OC | 102%
C=C1C(=O)O[C@H]2[C@H]1CC/C(COC(=O)NCc1ccc(Cn3c(=O)sn(CCCCl)c3=O)cc1)=C\CC[C@@]1(C)O[C@@H]21 | -52% (active)
CCCCNC(=O)NS(=O)(=O)c1ccc(N2N=C(c3cc(C)ccc3C)CC2c2cc(OC)c(OC)c(OC)c2)cc1 (stereo not given) | 24.4%
O=C(Cc1ccccc1)NNc1nc(Cl)nc(N2CCN(C(c3ccccc3)c3ccccc3)CC2)n1 | 38.2%
Nc1c(Cl)cc(N=Nc2ccccc2)cc1Cl | -61.3% (active)
Cc1c(Cc2ccccc2)c(=O)oc2c(C)c(OCc3n[nH]c(=S)o3)ccc12 | 77.7%
N#Cc1c(N)nc(-c2cc(F)cc(C(F)(F)F)c2)nc1-c1ccccc1F | 62.8%
Oc1ccccc1-c1nnc(SCc2ccc(O)c3ncccc23)n1-c1ccccc1 | 0.833% (active)
CC1(C)CC(O)CCCCCCOc2c(CN)cccc2NC(=O)c2nc(cnc2N)-c2ccc(cc2)S1(=O)=O (stereo not given) | 6.87% (active)
COc1ccc(C2C(c3ccccc3)C(=O)N2c2cc(OC)c(OC)c(OC)c2)cc1I (stereo not given) | 15.7%
COc1ccc(C2CC(c3cccc(Nc4ccncc4)c3)=NN2c2cc(Cl)cc(Cl)c2)cc1 (stereo not given) | 43.3%
CC(=O)Nc1ncc(S(=O)(=O)c2ccc([N+](=O)[O-])cc2)s1 | 107%
FC(F)(F)c1ccccc1-c1cn2c(ccc3ccccc32)n1 | 105%
COc1ccc(C[C@H](N)C(=O)N[C@@H]2[C@@H](CO)OC(n3cnc4c(N(C)C)ncnc43)[C@@H]2O)cc1 (stereo not given in full) | -70.8% (active)
COc1cc(-c2nc3ccc(-c4nnc(SCC(=O)Nc5ccc(C(=O)/C=C/c6ccc(Cl)cc6)cc5)o4)cc3[nH]2)cc(OC)c1OC | 93%
COc1ccc(N=Nc2nccs2)c(O)c1 | 18.6%
Cc1cc(Nc2nc(N3CCN(C)CC3)nc3ccccc23)n[nH]1 | 90%
CCN(CC)CCCCNc1c2ccccc2[n+](C)c2c1[nH]c1ccccc12 | -58.5% (active)

Compound | growth
O=C(O)c1c([N+](=O)[O-])cnc2ccccc12 | 112%
COc1ccc2c(c1)C(=O)c1c-2c(OCCN(C)C)nc2cc(OC)ccc12 | 15.9%
CCCCCCCn1cc2c(N[C@H](C)c3ccccc3)ncnc2n1 | 119%
CCCCCCCCCCCCCCCCCC[S+](C)CC (stereo not given) | -42.5% (active)
C1=NCCc2ccccc21 | 109%
NC1[C@H]2CN(c3cnc(C(=O)Nc4cc(F)cc5cccnc45)cn3)C[C@@H]12 (stereo not given in full) | 3.36% (active)
C/C=C(/C)C(=O)O[C@@H]1CC(C)(C)CC2C34OC(=O)[C@@]21CC[C@@]3(C)[C@]1(C)CCC2C(C)(C)C(=O)CC[C@]2(C)C1C[C@@H]4O (stereo not given in full) | 13.1%
COc1ccc(-c2cc(-c3nnc(SC/C(=N\O)c4ccccc4)n3-c3ccccc3)c3ccccc3n2)cc1 | 107%
CCN(CC)CCOCC[C@H]1CC[C@H]2[C@@H]3[C@H](C)Cc4cc(OS(N)(=O)=O)ccc4[C@H]3CC[C@]12C | -87.2% (active)
O=C1NC(=O)C(CSc2ccccc2)(c2ccccc2)N1 (stereo not given) | 105%
CC(=O)OCC1SC(OC(C)=O)C(NC(=O)/C=C/CCl)C(OC(C)=O)C1OC(C)=O (stereo not given) | 98.5%
C/C(CC1(O)C(=O)Nc2ccccc21)=N\O (stereo not given) | 92%
O=c1n(Cc2ccc3ccccc3c2)ccn1Cc1ccc2ccccc2c1 | 94.3%
COc1ccc(C2N(c3cc(OC)c(OC)c(OC)c3)C(=O)C2(F)F)cc1F (stereo not given) | 44.5%
COc1cc(-c2csc(NC(=O)c3cc(-n4cnc(C)c4)cc(C(F)(F)F)c3)n2)cc(OC)c1OC | 78.4%
CCCCCCCCCCCCCCCCCC(=O)NCCNC(=O)CCCCCCCCCCCCCCCCC | 102%
CC(CN1CCCCC1)C(=O)c1ccccc1 (stereo not given) | 105%
CCCCC1COc2cccc3c2N1C=C/C3=C\C(=O)N(C)c1ccccc1 (stereo not given) | 18.8%
O=c1c2ccccc2cc2n1CCN=C2c1ccccc1 | 98.4%
CC(C(=O)O)N1C(N)=NNC1c1ccccc1O (stereo not given) | 104%
